How the values were obtained:
Assay in all cases: PBM binding z-score (relative to random genomic background probes); higher = stronger binding; sequences stand for … in GC…GCGATTGACAGCGTAGAATGAAGG
[1] = tested on: FXR:RXRa (NR concentration 270 nM, RXRa partner concentration 90 nM)
In short: (§1)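 Ligand-free nuclear receptor dimers were applied to custom Agilent 4×180K protein-binding microarrays whose double-stranded probes carried direct-repeat seeds, single-nucleotide variants, half-site ablations and random human genomic background sequences in 34-nt variable regions. Incubation lasted 1 h. Binding z-scores were computed against the random background probes from regression-normalized fluorescence.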

[2] = tested on: LXRa:RXRa (NR concentration 270 nM, RXRa partner concentration 90 nM)
In short: as §1

[3] = tested on: LXRa homodimer (NR concentration 270 nM)
In short: as §1

[4] = tested on: LXRb:RXRa (NR concentration 270 nM, RXRa partner concentration 90 nM)
In short: as §1

[5] = tested on: LXRb homodimer (NR concentration 270 nM)
In short: as §1

[6] = tested on: PPARa:RXRa (NR concentration 270 nM, RXRa partner concentration 90 nM)
In short: as §1

[7] = tested on: PPARg:RXRa (NR concentration 180 nM, RXRa partner concentration 90 nM)
In short: as §1

[8] = tested on: PPARg:RXRa 270nM:90nM, anti-RXR (NR concentration 270 nM, RXRa partner concentration 90 nM)
In short: as §1

[9] = tested on: PPARg:RXRa 30nM:10nM, anti-RXR (NR concentration 30 nM, RXRa partner concentration 10 nM)
In short: as §1

[10] = tested on: PPARg:RXRa 90nM:30nM, anti-RXR (NR concentration 90 nM, RXRa partner concentration 30 nM)
In short: as §1

[11] = tested on: PPARg:RXRa DBDmut IVT, anti-RXR (DBD mutation: RXRa K156A/R161A, NR concentration 270 nM, RXRa partner concentration 90 nM)
In short: as §1

[12] = tested on: PPARg:RXRa IVT, anti-PPARg (NR concentration 270 nM, RXRa partner concentration 90 nM)
In short: as §1

[13] = tested on: PPARg DBDmut IVT, anti-PPARg (DBD mutation: PPARg1 K132A/R137A, NR concentration 270 nM)
In short: as §1

[14] = tested on: PPARg homodimer (NR concentration 180 nM)
In short: as §1

[15] = tested on: PXR:RXRa (NR concentration 270 nM, RXRa partner concentration 90 nM)
In short: as §1

[16] = tested on: PXR homodimer (NR concentration 270 nM)
In short: as §1

[17] = tested on: RARa:RXR (NR concentration 270 nM, RXRa partner concentration 90 nM)
In short: as §1

[18] = tested on: RARa homodimer (NR concentration 270 nM)
In short: as §1

[19] = tested on: RARb:RXRa (NR concentration 270 nM, RXRa partner concentration 90 nM)
In short: as §1

[20] = tested on: PPARg DBDmut:RXRa IVT, anti-PPARg (DBD mutation: PPARg1 K132A/R137A, NR concentration 270 nM, RXRa partner concentration 90 nM)
In short: as §1

Sequence | PBM binding z-score [1] | PBM binding z-score [2] | PBM binding z-score [3] | PBM binding z-score [4] | PBM binding z-score [5] | PBM binding z-score [6] | PBM binding z-score [7] | PBM binding z-score [8] | PBM binding z-score [9] | PBM binding z-score [10] | PBM binding z-score [11] | PBM binding z-score [12] | PBM binding z-score [13] | PBM binding z-score [14] | PBM binding z-score [15] | PBM binding z-score [16] | PBM binding z-score [17] | PBM binding z-score [18] | PBM binding z-score [19] | PBM binding z-score [20]
CGAACTAGGTCAAAGGACAATGAAAGGCGACGTA | 3.98 | 2.65 | 0.155 | 1.92 | -0.0883 | 5.61 | 10.3 | 8.49 | 8.29 | 9.41 | 7.79 | 8.35 | 0.575 | 1.69 | 1.5 | 0.00867 | 2.52 | 0.325 | 3.85 | –
CGAACTAGGTCCCCAGGACAGTGAAGAGGTTGGA | -0.407 | -0.759 | -0.417 | -0.926 | -1.3 | 0.171 | 0.418 | 0.762 | -0.453 | 0.0759 | 3.03 | 2.5 | -1.06 | -0.774 | -0.741 | -0.316 | -0.649 | -0.996 | 0.0236 | –
CGAACTAGGTCAAAGGACGGTGAAAGGCGACGTA | 4.04 | 2.51 | -0.304 | 1.41 | -0.584 | 5.34 | 9.5 | 8 | 7.43 | 8.82 | 7.71 | 8.31 | 2.26 | 1.81 | 0.75 | -0.279 | 2.05 | 0.114 | 3.76 | –
CTAACTAGGTCACCAGGACAGTGAAGAGGTTGGA | 4.07 | 2.77 | 0.482 | 1.74 | 0.0977 | 5.34 | 9.24 | 7.69 | 5.34 | 7.49 | 8.89 | 9.08 | -0.261 | 1.88 | 1.42 | 0.375 | 2.8 | 0.69 | 4.28 | –
ATATCTAGGTTAGGGTCATTCAGAAAGTAGGGAA | 4.54 | 4.26 | 1.73 | 4.39 | 2.24 | 5.65 | 7.73 | 6.5 | 4.33 | 6.58 | 6.71 | 6.95 | 2.23 | 3.98 | 4.33 | 2.01 | 4.78 | 2.98 | 3.43 | –
CGAACTAGGTCAAAGGACAGGGAAAGGCGACGTA | 4.04 | 2.31 | -0.139 | 1.77 | -0.371 | 5.35 | 10.4 | 8.79 | 8.45 | 9.16 | 7.68 | 8.19 | 4.37 | 2.31 | 0.895 | -0.253 | 2.37 | 0.0193 | 3.9 | –
CGAACTAGTTCACCAGGACAGTGAAGAGGTTGGA | 0.244 | 0.23 | -0.131 | -0.137 | -0.531 | 0.836 | 0.543 | 0.354 | -0.289 | -0.0706 | 1.56 | 1.11 | 0.126 | -0.235 | 0.423 | 0.241 | 0.0691 | -0.106 | 1.7 | –
GATACAGGGTCATCTAGAGGCCAGAGTATGGAAA | 6.84 | 5.02 | 0.214 | 4.22 | 0.201 | 5.87 | – | 5.65 | 2.33 | 4.1 | 1.93 | 3.6 | 0.0112 | 3.91 | 4.97 | 0.378 | 6.28 | 0.58 | 4.48 | 0.707
CGAACTAGGTCAAAGGACAGTCAAAGGCGACGTA | 4.15 | 2.73 | -0.061 | 1.89 | -0.231 | 5.68 | 10.2 | 8.68 | 8.42 | 9.11 | 8.1 | 8.4 | 2.46 | 1.64 | 1.39 | -0.21 | 2.49 | 0.35 | 3.87 | –
ATATGTAGGTTAGGGTCATTCACAAAGTAGGGAA | 4.56 | 4.43 | 1.56 | 4.7 | 1.64 | 5.7 | 7.65 | 6.7 | 3.97 | 6.22 | 6.56 | 6.82 | 1.75 | 2.3 | 4.57 | 2.17 | 4.83 | 2.07 | 3.49 | –
ATATGTAGGTTAAGGGTCATGCAGGTTGGTTCGC | 4.83 | 4.77 | 2.17 | 4.13 | 1.3 | 6.71 | – | 10.2 | 10.9 | 11.9 | 7.69 | 7.88 | 2.56 | 5.05 | 5.37 | 2.16 | 6.47 | 2.37 | 3.73 | 4.88
CGAACTAGGTCAAAGGAAAGTGAAAGGCGACGTA | 3.12 | 1.88 | -0.168 | 1.2 | -0.265 | 4.7 | 8.32 | 7.07 | 5.62 | 7.13 | 7.92 | 8.23 | 1.64 | 0.636 | 0.854 | -0.0237 | 1.65 | 0.526 | 3.55 | –
CCTACTGGGCCAAAGGTCATAGATTCCAATGCTC | 4.64 | 4.61 | 3.46 | 4.47 | 0.244 | 6.34 | – | 10.5 | 11 | 11.5 | 5.3 | 7.19 | -0.0407 | 4.53 | 5.14 | 1.46 | 6.41 | 1.47 | 4.4 | 0.0659

Reference: the supplement of paper PMC6555819
